Consider 25 compounds from PubChem BioAssay (NCI).

Common to all, as to experiment: NCI-60 one-dose screen, 48 h (100 = growth as untreated, 0 = no growth, -100 = all killed)
What all share (conditions): 10 µM

In assay [1] the test system is RPMI-8226 leukemia.
Assay [2] has as its system OVCAR-8 ovarian.
For assay [3], the system named is OVCAR-5 ovarian.
Assay [4] relates to OVCAR-4 ovarian.
For assay [5], the system named is SK-OV-3 ovarian.
For assay [6], the system named is IGROV1 ovarian.
The test system of assay [7] is OVCAR-3 ovarian.
Assay [8] concerns HS 578T breast.
Assay [9] concerns NCI/ADR-RES ovarian.
The test system of assay [10] is T-47D breast.

Compounds without any hit were thinned out: in the full panel of roughly 83,000, 20% have a hit.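 Percent growth is the endpoint: 0 to 100 indicates growth inhibition (40 means 60% inhibition), 0 means no net growth, and negative values indicate cell death.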 Unmarked numbers belong to inactive results. Calls of active or inactive are those of the source. Rule for the calls: active = growth percent below 10; inactive = the rest.

Consider `CCCCCCN1C(=O)C2=C(c3ccc(Cl)cc3)Nc3c(c(C)nn3-c3ccccc3)C2c2ccccc21` (stereo not given), for which the growth in assay [1] was 81.2%; in assay [2], 92.5%; in [3] it was 100%; in [4], 90.5%; in [5], 95.9%; in [6] it was 100%. For the same compound, the growth in assay [7] was 92.7%; in assay [8] it was 118%; in [9], 97.8%; in [10], 84.5%.
In the case of `Cc1ncc(-c2ccoc2)c(NC2CCCCCC2)n1`, the growth in assay [1] was 105%; in assay [2], 99.1%; in [3] it was 107%; in assay [4] it was 105%; in assay [5] it was 93.8%; in [6], 96.4%. Further, the growth in assay [7] is 101%; in assay [8], 111%; in [9], 102%; in assay [10], 92%.
`COc1cc(-c2cc(C(=O)N3CCN(C(=O)c4ccccc4NCc4cccs4)CC3)nc3cc(-c4ccccc4)nn23)cc(OC)c1OC`: the growth was 75.2% in [1]; 90% in assay [2]; 86.6% in [3]; 89.4% in assay [4]; 86.7% in assay [5]; 36.6% in assay [6]. Moreover, the growth was 9.27% (active) in [7], 85.7% in assay [8], 52.6% in assay [9] and 79.6% in assay [10].
Regarding `Cc1nc2ccccc2c(N)c1-c1cc(C)c2c(C)nc3ccccc3c2n1`, the growth is -40.9% (active) in assay [1]; -29.4% (active) in [2]; 32.4% in assay [3]; -64.1% (active) in assay [4]; 96.7% in assay [5]; -92% (active) in assay [6]. The growth in assay [7] was -96.6% (active); in assay [8], -32.3% (active); in [9], 43.8%; in assay [10], -20.4% (active).
As to `CCN1CCN(c2nc3ccccc3c3c(=O)c4ccccc4sc23)CC1`, the growth in assay [1] was 53.8%; in [2], 36.9%; in assay [3], 68.7%; in [4], 55.2%; in [5], 59.9%; in [6], 36.3%. The growth was 60.7% in assay [7], 52.6% in [8], 37.8% in [9] and 54.5% in [10].
For `Cc1ccc(NC(=O)NC2CCCCC2)cc1`, the growth in assay [1] is 108%; in [2], 106%; in assay [3], 103%; in assay [4], 114%; in [5], 95.8%; in assay [6] it was 105%. The growth in assay [7] is 109%; in [8], 107%; in assay [9], 110%; in assay [10] it was 93.2%.
For `COc1cc(/C=N/NC(=O)c2ccccc2Nc2cccc(C(F)(F)F)c2)cc(OC)c1OC`, the growth is 236% in [1]; 34.3% in [2]; 62.1% in assay [3]; 9.6% (active) in assay [4]; 16.1% in [5]; -17.1% (active) in assay [6]. Further, the growth in assay [7] is -53.8% (active); in assay [8], 12.2%; in assay [9], 12.6%; in assay [10] it was 29.6%.
Regarding `O=C1/C(=C\c2ccc(Cl)cc2)CN(C(=O)c2ccccc2)C/C1=C\c1ccc(Cl)cc1`, the growth was -25% (active) in [1]; 4.04% (active) in assay [2]; 83.8% in assay [3]; 36% in [4]; 59.3% in [5]; 4.31% (active) in assay [6]. For the same compound, the growth in assay [7] is -8.04% (active); in assay [8], 5.5% (active); in assay [9] it was 28.3%; in [10], 67.2%.
In the case of `O=C(Nc1nc(-c2ccccc2Cl)cs1)c1cc(-c2ccc(Cl)cc2)nc2ccc(Cl)cc12`, the growth in assay [1] was 14%; in [2], 1.38% (active); in assay [3], 102%; in assay [4], 44%; in assay [5], 82%; in assay [6], 24.4%. Also, the growth in assay [7] is 2.87% (active); in [8] it was 14.9%; in assay [9] it was 2.23% (active); in [10] it was 64.3%.
`CC12O[C@H](C[C@@H](O)[C@H]1O)n1c3ccccc3c3c4c(c5c6ccccc6n2c5c31)C(=O)N(CCCN)C4=O`: the growth was 40.2% in assay [1]; 33.9% in assay [2]; 97.2% in assay [3]; 61% in [4]; 41.8% in [5]; 17.9% in assay [6]. Further, the growth in assay [7] is 37.8%; in assay [8] it was 43.4%; in assay [9], 101%; in assay [10], 24%.
Turning to `COc1cc(Cl)cc(-c2nn(-c3cccc(NC(=O)c4ccc(Cl)c(Cl)c4)c3)cc2-c2ccncc2)c1`, the growth in assay [1] is 46%; in assay [2], 58.4%; in assay [3], 79.2%; in [4], 58.6%; in [5], 80.1%; in [6], 71.6%. The growth was 53.4% in assay [7], 63.6% in assay [8], 61.4% in assay [9] and 63.2% in [10].
With `CCOC(=O)N1C/C(=C/c2ccc(Cl)cc2)C(=O)/C(=C/c2ccc(Cl)cc2)C1`, the growth is -11.6% (active) in [1]; 27.8% in assay [2]; 120% in assay [3]; 60.5% in assay [4]; 83.7% in [5]; 44% in [6]. Further, the growth in assay [7] was 27.4%; in assay [8] it was 63.9%; in assay [9] it was 71%; in assay [10], 69.8%.
As to `COc1ccc(Cl)cc1-n1nnc(-c2nc3ccccc3[nH]2)c1N`, the growth was 53.9% in assay [1]; 82.4% in assay [2]; 96.2% in [3]; -79.9% (active) in [4]; 62.6% in [5]; 85.5% in assay [6]. Also, the growth in [7] was 86.7%; in assay [8], 43.3%; in assay [9], 92.1%; in [10], 67.5%.
On to `CC(C)(C)c1ccc(N2CSC(=S)N(c3ccc(C(C)(C)C)cc3)C2)cc1`, for which the growth in [1] is 76.5%; in assay [2], 107%; in assay [3], 101%; in assay [4] it was 98.3%; in [5] it was 94.1%; in assay [6], 55.3%. In addition, the growth in assay [7] was 109%; in assay [8], 112%; in assay [9], 96.1%; in assay [10], 81.4%.
For the compound `N#CCCN1C/C(=C/c2ccc(Br)cc2)C(=O)/C(=C/c2ccc(Br)cc2)C1`, the growth in assay [1] is -14% (active); in assay [2], -17.3% (active); in assay [3], 2.15% (active); in assay [4], 0.905% (active); in assay [5], 9.84% (active); in [6], -69.1% (active). Further, the growth in assay [7] was -65.2% (active); in assay [8] it was 12.4%; in assay [9] it was 16.8%; in [10], 6.33% (active).
As to `O=C(Nc1ccc(Cl)c(Cl)c1)Nc1c(Oc2ccc(Cl)c(Cl)c2)ccc(Cl)c1S(=O)(=O)O`, the growth in assay [1] was 14.9%; in [2], 27.7%; in assay [3], 53.7%; in [4] it was 65.6%; in assay [5] it was 22.4%; in [6], 30.4%. In addition, the growth in assay [7] is -9.85% (active); in assay [8], -5.79% (active); in [9], 2.06% (active); in [10], 51.4%.
Take `CN(Cc1ccccc1)Cc1ccc([N+](=O)[O-])cc1I`: the growth was 91.9% in assay [1]; 102% in assay [2]; 93.7% in [3]; 91% in [4]; 94.9% in assay [5]; 92.5% in assay [6]. For the same compound, the growth in assay [7] was 98.9%; in assay [8], 95.4%; in assay [9], 103%; in assay [10], 93.9%.
Consider `COc1ccc(Nc2ccnc(NCCNc3ccnc4cc(Cl)ccc34)n2)cc1`, for which the growth is -22.9% (active) in assay [1]; 59.5% in [2]; 51.2% in assay [3]; 37.1% in assay [4]; 74.7% in [5]; 24.6% in assay [6]. Further, the growth in assay [7] is 60.3%; in assay [8], 76.8%; in assay [9], 66.8%; in assay [10] it was 34.9%.
For `CCN(CC)CCN1CC(=O)Nc2cc(Cl)ccc21`, the growth in assay [1] was 109%; in assay [2], 108%; in [3] it was 102%; in assay [4] it was 103%; in assay [5] it was 110%; in assay [6], 99.9%. Besides, the growth in assay [7] is 109%; in assay [8] it was 94.4%; in [9] it was 94.2%; in [10], 107%.
`COc1cc(-c2nnc(-c3c(-c4ccc(F)cc4)nc4ccccn34)o2)cc(OC)c1OC`: the growth was 71.9% in assay [1]; 46.6% in [2]; 95.6% in assay [3]; 69.5% in assay [4]; 76% in assay [5]; 119% in assay [6]. Moreover, the growth is 75.1% in assay [7], 68.1% in [8], 61.6% in [9] and 53.1% in [10].
`Cc1ccc(S(=O)(=O)Oc2ccc3c4c(c(=O)oc3c2)CCCCC4)cc1`: the growth is 24% in assay [1]; 63.1% in assay [2]; 93.5% in assay [3]; 51.3% in assay [4]; 93.1% in [5]; 82.1% in assay [6]. Moreover, the growth in [7] was 75.1%; in [8], 79.7%; in [9] it was 53.2%; in assay [10], 33.4%.
Consider `N=C(N)c1ccc(-c2ccc(-c3ccco3)o2)cc1`, for which the growth is 25.3% in [1]; 76.2% in assay [2]; 79% in assay [3]; 62.9% in assay [4]; 94.9% in [5]; 69.7% in [6]. Moreover, the growth was 88.2% in assay [7], 83.4% in assay [8], 93.1% in assay [9] and 58.7% in assay [10].
In the case of `COc1ccc2c(c1)sc1nc(-c3ccccc3)c(-c3ccc(O)c(OC)c3)n12`, the growth is 78.5% in assay [1]; 97.5% in assay [2]; 107% in assay [3]; 102% in assay [4]; 96% in [5]; 72.8% in [6]. Moreover, the growth is 83.5% in assay [7], 84.6% in assay [8], 64.6% in assay [9] and 111% in assay [10].
Consider `Nc1nc(N)c(NC(=O)CNc2ccc(C(=O)O)cc2)c(N)n1`, for which the growth in assay [1] is 98%; in assay [2] it was 105%; in assay [3], 108%; in assay [4] it was 104%; in assay [5] it was 107%; in assay [6], 118%. Also, the growth in [7] is 118%; in [8], 103%; in [9], 123%; in [10] it was 94.6%.
`Oc1[nH]c2cc(Cl)ccc2c1/C=c1/ccc2c(c1)N=C(c1cc(F)cc(F)c1)N=2`: the growth in [1] was -4.53% (active); in assay [2] it was 30.5%; in assay [3], 75.5%; in assay [4], 48.8%; in assay [5], 1.53% (active); in [6], 43%. For the same compound, the growth is -50.4% (active) in [7], 17.3% in assay [8], 2.67% (active) in assay [9] and 30.9% in assay [10].
